Results: the antibiotic and cytotoxicity screens of Wong et al. (2023)
Hit rate of the full screen: of about 39,000 compounds, about 3,300 (8.5%) were called active. The sample as a whole holds a higher share of actives than the screen did.

tested on: HepG2; assay: cytotoxicity call (relative viability < 0.9); conditions: 10 µM

| SMILES | cytotoxicity call |
| --- | --- |
| C[C@@H]1CN([C@H](C)CO)S(=O)(=O)c2ccc(C#Cc3ccncc3)cc2O[C@@H]1CN(C)C(=O)C1CCC1 | active |
| O=C(N/N=C/c1ccc(B(O)O)cc1)c1ccccc1O | inactive |
| C[C@H]1CCCCO[C@@H](CN(C)CC2CCCCC2)[C@@H](C)CN([C@@H](C)CO)C(=O)c2cc(NC(=O)Nc3cccc4ccccc34)ccc2O1 | active |
| Cc1cc(C(=O)Nc2cccc3c2O[C@@H](CN(C)S(=O)(=O)c2ccc(Cl)cc2)[C@@H](C)CN([C@@H](C)CO)C3=O)n(C)n1 | inactive |
| Cc1noc(C)c1NC(=O)N(C)C[C@H]1OCCCC[C@@H](C)Oc2ccc(NC(=O)Cc3ccccc3)cc2C(=O)N([C@@H](C)CO)C[C@@H]1C | inactive |
| C[C@@H]1CCCCO[C@H](CN(C)Cc2ccccc2)[C@H](C)CN([C@@H](C)CO)C(=O)c2cc(NC(=O)C3CCCCC3)ccc2O1 | inactive |
| O=C(c1cccnc1)N1CCOCC1 | active |
| C[C@H](CO)N1C[C@H](C)[C@@H](CN(C)Cc2ccc(Cl)c(Cl)c2)Oc2ccc(NS(=O)(=O)c3ccccc3)cc2CC1=O | inactive |
| C[C@@H]1CN([C@H](C)CO)S(=O)(=O)c2ccc(C#CC3(O)CCCC3)cc2O[C@@H]1CN(C)C(=O)c1ccccc1 | inactive |
| C[C@H]1CN([C@@H](C)CO)C(=O)c2cccc(NS(=O)(=O)c3ccc(Cl)cc3)c2O[C@@H]1CN(C)Cc1ccc(Oc2ccccc2)cc1 | active |
| C[C@@H]1CCCCO[C@@H](CN(C)S(=O)(=O)c2cn(C)cn2)[C@H](C)CN([C@H](C)CO)C(=O)c2cc(NC(=O)Nc3cccc4ccccc34)ccc2O1 | inactive |
| C[C@@H]1CN([C@@H](C)CO)C(=O)CCCn2nncc2CO[C@H]1CN(C)S(=O)(=O)c1ccc(C#N)cc1 | inactive |
| c1ccc(Cn2c(-c3ccc(OC[C@H](C4CCNCC4)n4c(-c5ccccc5)nc5ccccc54)cc3)nc3ccccc32)cc1 | active |
| CC(C)NC(=O)N(C)C[C@@H]1Oc2ccc(NC(=O)NC3CCCCC3)cc2C(=O)N([C@@H](C)CO)C[C@@H]1C | inactive |
| O=C(C[C@@H]1CC[C@@H]2[C@H](COC[C@H](O)CN2C(=O)c2ccncc2)O1)NC1CCC1 | inactive |
| C=CCOC(=O)[C@@H]1[C@H]2C(=O)O[C@H](c3ccccc3)[C@H](c3ccccc3)N2[C@H](c2ccc(OCCOC(=O)[C@@H]3C[C@@H]4C(=O)N[C@@H](CCCCNC(C)=O)C(=O)N4[C@@H]3c3ccc(O)cc3)cc2)[C@@]12C(=O)Nc1ccccc12 | inactive |
| C[C@H]1CCCCO[C@H](CN(C)S(=O)(=O)c2cn(C)cn2)[C@@H](C)CN([C@@H](C)CO)C(=O)c2cc(NS(=O)(=O)c3ccc(F)cc3)ccc2O1 | inactive |
| COc1nn(C)cc1-c1n[nH]c(=S)n1C | inactive |
| C[C@@H]1CN([C@@H](C)CO)S(=O)(=O)c2ccc(C#Cc3ccncc3)cc2O[C@H]1CN(C)C(=O)c1ccncc1 | inactive |
| C[C@H](CO)N1C[C@H](C)[C@@H](CN(C)C(=O)c2cnccn2)Oc2ncc(-c3cccc(C#N)c3)cc2C1=O | inactive |
| CCNC(=O)C[C@H]1C=C[C@@H](NC(=O)C2CC2)[C@@H](CO)O1 | inactive |
| CN(C)Cc1nc(=O)c2ccccc2[nH]1 | inactive |
